Source: PubChem BioAssay (National Center for Advancing Translational Sciences (NCATS))
Compounds with a hit are over-represented: about 19% of the library has one in this group of screens.
LASV entry inh: qHTS for Inhibitors of binding or entry into cells for Lassa Virus. 300,000 compounds, 1.2% hits. Potency, µM (highest dose often 37.9 µM), without a hit: at the top dose activity change, negative = inhibition, most hits filed as inhibitors. Lassa virus pseudotype entry inhibition, cell reporter; calls by dose curve; tested in HEK293 cells; further: potency means the concentration at half of the fitted maximal effect; on the % scale 0 is the no-effect control and ±100 the full control effect; nearly all actives have a fitted effect of over 50% in size
MARV entry inh: qHTS for inhibitors of binding or entry into cells for Marburg Virus. Marburg virus pseudotyped entry inhibition, cell reporter. Potency, µM (series often up to 37.8 µM), without a hit: at the top dose activity change, negative = inhibition, hits mostly inhibitors. 300,000 compounds, 1.8% hits. AID 540276, 2011; calls by dose curve; tested in HEK293 cells; further: potency means the concentration at half of the fitted maximal effect; on the % scale 0 is the no-effect control and ±100 the full control effect
Cycloheximide cs: Cycloheximide Counterscreen for Small Molecule Inhibitors of Shiga Toxin; cell reporter, cycloheximide protein synthesis inhibition counterscreen; 300,000 compounds, 12% hits; AID 2314, 2010; max response, %; in the data active means max response mostly above about 13%, no sharp cut-off; inactive means mostly below about 14%; further: read at 38.3 µM for the half of the compounds with a filed dose; 0% is about no effect
Pf growth 96h: Primary qHTS for delayed death inhibitors of the malarial parasite plastid, 96 hour incubation. P. falciparum luciferase reporter growth, 96 h. 320,000 compounds, 6.9% hits. Potency, µM (top dose mostly 28.7 µM), without a hit: top-dose activity change, negative = inhibition, most hits filed as inhibitors; further: potency means the concentration at half of the fitted maximal effect; on the % scale 0 is the no-effect control and ±100 the full control effect
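Luminescence readout: decreased luciferase signal marks inhibited growth of reporter-expressing P. falciparum in infected red cells (2% hematocrit, 0.05% parasitemia final), exposed to compound two generations (96 h, 37 C, 5% CO2).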
Pf growth 48h: Primary qHTS for delayed death inhibitors of the malarial parasite plastid, 48 hour incubation | Potency, µM (top dose mostly 28.7 µM), for the others: at the highest dose activity change, negative = inhibition, most hits filed as inhibitors | 310,000 compounds, 5.9% hits | P. falciparum luciferase growth in erythrocytes, 48 h; further: potency means the concentration at half of the fitted maximal effect; on the % scale 0 is the no-effect control and ±100 the full control effect
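Compounds are pin-transferred into medium, infected erythrocytes (2% hematocrit, 0.1% parasitemia final) are added, and plates sit one parasite generation at 37 C in 5% CO2. Detection reagent is then added and luminescence measured.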
Shiga toxin inh: A qHTS for Small Molecule Inhibitors of Shiga Toxin | Vero cells, Shiga toxin protein synthesis inhibition reporter | inhibition, % at 38.7 µM | 290,000 compounds, 9.2% hits | AID 2315, 2010; in the data active means inhibition mostly above about 28%, no sharp cut-off; inactive means mostly below about 43%; further: 0% is about no effect
* = called active by the depositor; [ ] = remark or other dose. Unless noted, the call rests on the fitted dose curve; in most records, active means well fitted inhibition curve with a large enough effect; inconclusive means small, poorly fitted or top-dose-only effect, or another doubt; inactive means no such curve, though single readings can be large or run the other way.

Screening CCOC(=O)C1=C(COC(=O)CNC(=O)c2ccccc2F)NC(=O)NC1C (stereo not given) returned LASV entry inh 12.9%, MARV entry inh 26.7%, Pf growth 96h 20.5% and Pf growth 48h 9.1%.
`N#C/C(=C\C=C\c1ccccc1)C(=O)NCc1ccco1` gave LASV entry inh -29.6%, MARV entry inh inconclusive, Cycloheximide cs 19.9, Pf growth 96h 14.7µM*, Pf growth 48h inconclusive and Shiga toxin inh 38.4.
CNS(=O)(=O)c1ccc(NCC2COc3ccccc3O2)c([N+](=O)[O-])c1 (stereo not given) was read as LASV entry inh -0.7%, MARV entry inh 12.2%, Cycloheximide cs 16.4*, Pf growth 96h -11.7%, Pf growth 48h 13.2% and Shiga toxin inh -5.3.
Screening N#CC1=C(N)N2C(=C(C#N)C1c1ccccc1)Sc1ccccc12 (stereo not given) returned Cycloheximide cs 5.3, Pf growth 96h 0.0%, Pf growth 48h -2.1% and Shiga toxin inh -3.7.
Screening Cc1cccnc1NC(=O)c1nn(C)c2c1CS(=O)(=O)c1ccccc1-2 returned Cycloheximide cs 3.4, Pf growth 96h 2.4%, Pf growth 48h 7.4% and Shiga toxin inh 2.1.
O=C(/C=C/c1ccc(Cl)cc1)NC1CC2CCC1C2 (stereo not given) was read as LASV entry inh inconclusive, MARV entry inh inconclusive, Cycloheximide cs 25.7*, Pf growth 96h 2.0%, Pf growth 48h 21.7% and Shiga toxin inh 128.8*.
O=C(CCc1cccc(Cl)c1)N1CCCC(Nc2ccccc2)C1 (stereo not given) was read as Cycloheximide cs -2.8, Pf growth 96h -29.0%, Pf growth 48h -6.8% and Shiga toxin inh 11.9.
`Cc1ccc(NC(=S)Nc2ccc(Cl)c(Cl)c2)c(OC(F)F)c1` gave LASV entry inh 2.3%, MARV entry inh inconclusive, Cycloheximide cs -1.2, Pf growth 96h 4.15µM*, Pf growth 48h inconclusive and Shiga toxin inh -9.2.
For O=C(Cn1cc(Cl)ccc1=O)c1ccc(Cl)cc1 the results were LASV entry inh 7.3%[46.1 µM], MARV entry inh inconclusive, Cycloheximide cs 16.1*, Pf growth 96h 45.8%, Pf growth 48h 2.6% and Shiga toxin inh -95.3.
Screening Cc1ccc(-c2cc(C(=O)NCC3CCCO3)no2)cc1 (stereo not given) returned LASV entry inh inconclusive, MARV entry inh inconclusive, Cycloheximide cs 47.7*, Pf growth 96h 12.7%, Pf growth 48h 222.0% and Shiga toxin inh 48.9*.
For CCN1CCN(c2nc3c(c(=O)n(C)c(=O)n3C)n2Cc2cccc3ccccc23)CC1 the results were LASV entry inh 9.8%, MARV entry inh inconclusive, Cycloheximide cs 1.6, Pf growth 96h 19.0%, Pf growth 48h inconclusive and Shiga toxin inh -8.4.
For Cc1ccc(N(C(=O)CNC(=O)c2ccco2)C(C(=O)NCC2CCCO2)c2ccccc2)cc1 (stereo not given) the results were LASV entry inh 9.6%, MARV entry inh inconclusive, Cycloheximide cs -1.8, Pf growth 48h -14.5% and Shiga toxin inh 34.3.
`CC1CCC2(CC1)NC(=O)N(CC(=O)N1CCN(S(=O)(=O)c3ccc4c(c3)CCC4)CC1)C2=O` (stereo not given) gave LASV entry inh 4.8%, MARV entry inh 0.1%, Pf growth 96h -22.6% and Pf growth 48h -18.5%.
`Cc1cccc(NC(=O)CCC2CCN(C(=O)c3ccc(C)s3)CC2)c1` gave LASV entry inh 2.7%[46.1 µM], MARV entry inh 0.8%[46.1 µM], Cycloheximide cs 22.4*, Pf growth 96h inconclusive, Pf growth 48h inconclusive and Shiga toxin inh 13.6.
`O=C(/C=C/c1ccc(OCc2cccc(Cl)c2)cc1)N1CCOCC1` gave LASV entry inh -19.9%[46.1 µM], MARV entry inh 2.2%[46.1 µM], Cycloheximide cs 23.6*, Pf growth 96h inconclusive, Pf growth 48h inconclusive and Shiga toxin inh 45.0.
Screening CN(C)CCCNC(=O)c1cc2sc3ccccc3c2s1 returned LASV entry inh -23.0%, MARV entry inh inconclusive, Cycloheximide cs 10.0, Pf growth 96h inconclusive, Pf growth 48h inconclusive and Shiga toxin inh 10.5.
Screening CCOC(=O)CSc1nc(N)c(C#N)cc1C#N returned LASV entry inh 21.6%, MARV entry inh 14.1%, Cycloheximide cs 22.9, Pf growth 96h 36.7%, Pf growth 48h 33.6% and Shiga toxin inh 41.9*.
CCC(C)c1ccc(C(C)NC(=S)NC2CCCCC2)cc1 (stereo not given) was read as LASV entry inh inconclusive, MARV entry inh inconclusive, Cycloheximide cs 6.5, Pf growth 96h 9.28µM*, Pf growth 48h 7.38µM* and Shiga toxin inh 12.4.
